# Records with an inconclusive call do not appear. Activity calls are given as the source filed them. Rule for the calls: active = hit-call score of the fitted dose curve at least 0.9, where 1 is the maximum; inconclusive = response in the unintended direction; inactive = score below 0.9.
# Target: human MAP Kinase-Activated Protein Kinase 5 (MAPKAPK5), MAPKAPK5 (gene 8550) (UniProt Q8IW41)
# Assay: NVS_ENZ_hMAPKAPK5: NovaScreen (NVS) Enzymatic Assay for human MAP Kinase-Activated Protein Kinase 5 (MAPKAPK5)
# Procedure: NVS_ENZ_hMAPKAPK5 is a biochemical, single-readout assay that uses extracted gene-proteins in a cell-free assay. Measurements were taken 1 hour after chemical dosing in a 384-well plate.NVS_ENZ_hMAPKAPK5 is one of one assay component(s) measured or calculated from the NVS_ENZ_hMAPKAPK5 assay. It is designed to make measurements of enzyme activity, a form of enzyme reporter, as detected with fluorescence intensity signals by Fluorescence and electrophoretic mobility shift technology.Data from the assay component NVS_ENZ_hMAPKAPK5 was analyzed into 1 assay endpoint. This assay endpoint, NVS_ENZ_hMAPKAPK5, was analyzed in the positive analysis fitting direction relative to DMSO as the negative control and baseline of activity. Using a type of enzyme reporter, loss-of-signal activity can be used to understand changes in the enzymatic activity as they relate to the gene MAPKAPK5. Furthermore, this assay endpoint can be referred to as a primary readout, because this assay […]. To generalize the intended target to other relatable targets, this assay endpoint is annotated to the kinase intended target family, where the subfamily is serine/threonine kinase.
# Binding assays used specific radioligands (tritiated, iodinated) with non-radioactive competitive displacement ligands in agonist or antagonist protocols (as indicated) and various reference compounds and inhibitors to titrate specific binding to receptors and transporters. Most enzyme assays (CYPs, kinases, phosphatases, proteases, HDACs) used recombinant protein and specific substrates (fluorescence mostly, some colorimetric and radioactive) and inhibitors, followed by a biochemical separation of substrate and product. All assays for the biochemical HTS were initially run in duplicate at a single concentration (10 uM for CYP450 assays and 25 uM for all others). Assay-chemical combinations meeting a pre-defined threshold (e.g., 30% inhibition and other criteria defined below) were then run in singleton concentration-response format with maximum concentration of 20 uM for CYPs and 50 uM for all others. Each assay was run with positive and negative controls, and concurrent controls on every plate. The follow-up (secondary) screen tested active chemical-pairs in concentration series, as well as a few additional assays not tested in the primary screen, some selected negative inactives, and several cases re-run in the concentration series for confirmatory purposes.
# human MAP Kinase-Activated Protein Kinase 5 (MAPKAPK5), MAPKAPK5 (gene 8550), sequence (Q8IW41 whole entry, looked up): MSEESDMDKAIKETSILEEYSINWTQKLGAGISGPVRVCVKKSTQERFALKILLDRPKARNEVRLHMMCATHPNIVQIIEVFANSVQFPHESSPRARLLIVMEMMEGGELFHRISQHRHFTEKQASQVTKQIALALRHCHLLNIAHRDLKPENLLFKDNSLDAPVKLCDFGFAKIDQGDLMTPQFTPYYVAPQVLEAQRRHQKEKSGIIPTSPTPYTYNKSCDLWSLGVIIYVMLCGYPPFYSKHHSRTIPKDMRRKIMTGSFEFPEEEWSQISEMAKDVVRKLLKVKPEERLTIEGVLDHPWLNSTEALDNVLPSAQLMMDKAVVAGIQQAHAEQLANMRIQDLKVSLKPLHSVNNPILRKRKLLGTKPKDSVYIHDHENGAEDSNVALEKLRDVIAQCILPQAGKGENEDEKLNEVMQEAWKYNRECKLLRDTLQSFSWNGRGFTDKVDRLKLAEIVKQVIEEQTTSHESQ
SMILES,outcome,AC50
O=C(Nc1ccc([N+](=O)[O-])cc1Cl)c1cc(Cl)ccc1O,inactive,–
O=C(O)C1(C(=O)Nc2ccc(Cl)cc2Cl)CC1,–,19.1 µM (active)
S=C([S-])NCCNC(=S)[S-].[Mn+2],–,0.789 µM (active)
N#CSCSc1nc2ccccc2s1,–,14.7 µM (active)
CCN(CC)C(=O)c1cccc(C)c1,inactive,–
CCOC(=O)[C@H](C)Oc1ccc(Oc2nc3ccc(Cl)cc3o2)cc1,inactive,–
S=C(S)NCCNC(=S)S.[Mn+2].[S-]C([S-])=NCCN=C([S-])[S-].[Zn+2],–,2.41 µM (active)

# Reference: PubChem BioAssay AID2283176 (EPA ToxCast)
